HDAC3 inhib: HDAC3 deacetylase inhibitors, primary screen, biochemical, fluorescence, cell-free homogeneous; inhibition, % at 8.3 µM; recombinant HDAC3, fluorogenic peptide/trypsin coupled; 320,000 compounds, 0.15% hits; AID 2718, 2010; Histone deacetylase 3 (Homo sapiens), O15379; in the data active means inhibition above about 26%, passing the limit was not always enough; inconclusive means no clear call, values can overlap the other calls
Target sequence (O15379 whole entry, looked up): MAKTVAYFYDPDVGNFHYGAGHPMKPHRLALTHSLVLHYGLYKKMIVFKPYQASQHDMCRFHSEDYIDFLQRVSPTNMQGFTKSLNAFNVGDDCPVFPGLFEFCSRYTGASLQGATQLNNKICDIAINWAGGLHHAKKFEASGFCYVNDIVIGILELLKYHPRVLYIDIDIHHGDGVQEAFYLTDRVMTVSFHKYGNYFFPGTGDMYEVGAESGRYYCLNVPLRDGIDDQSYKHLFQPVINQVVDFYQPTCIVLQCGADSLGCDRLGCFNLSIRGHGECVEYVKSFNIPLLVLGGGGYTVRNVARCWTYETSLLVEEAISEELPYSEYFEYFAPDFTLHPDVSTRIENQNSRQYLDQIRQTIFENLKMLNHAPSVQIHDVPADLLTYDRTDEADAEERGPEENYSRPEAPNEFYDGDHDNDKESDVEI
Mot1-301 SUMO: yeast Mot1-301 growth rescue at high temperature, primary screen, SUMOylation pathway inhibitor project, S. cerevisiae, ATP luminescence, 38.5C | S. cerevisiae Mot1-301 growth rescue; percent above DMSO median, 100 means doubled | growth rescue, % at 18.8 µM | 320,000 compounds, 1% hits | AID 2716, 2010;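 active means every valid replicate shows activation above 250% relative to neutral control wells; inactive means the rest, any valid replicate at or below 250%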;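 further: OY570 slx delta 5 strain wells were the positive control but not used for scaling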
IDE cell inh: human IDE inhibitors in live cells, primary screen, fluorescence polarization, HEK cells, FAbetaB substrate | Insulin-degrading enzyme (Homo sapiens), P14735 | FAbetaB cleavage | AID 434962, 2010 | 320,000 compounds, 0.41% hits | inhibition, % at 5.59 µM;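 active means percent inhibition above the average of all tested compounds plus 3 SD, set per screening campaign, cut at about 16% in these data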;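 further: IDE supplied by intact live HEK cells; FP after avidin binding of uncleaved biotin substrate so inhibition keeps polarization high; 0% = DMSO wells and 100% = 60 µM reference IDE inhibitor Ii1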
IDE act: human IDE activators in live cells, primary screen, fluorescence polarization, HEK cells, FAbeta-B substrate. AID 493087, 2011. FAbeta-B cleavage; 0% vehicle, 100% cell-free pure enzyme wells. Insulin-degrading enzyme (Homo sapiens), P14735. activation, % at 5.96 µM. 340,000 compounds, 0.073% hits;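 active means activation above the mean of all tested compounds plus 3 SD, set per screening campaign, cut at about 17% in these data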
LANA-H2A inh: blockers of LANA interaction with H2A/H2B – biochemical, FP readout, HTS, primary screen | AID 2629, 2010 | Protein LANA1 (Human herpesvirus 8 type P (isolate GK18)), Q9QR71 | 320,000 compounds, 0.6% hits | cell-free LANA-H2A/H2B peptide, fluorescence polarization | inhibition, % (test concentration not listed); in the data active means inhibition mostly above about 10%, no sharp cut-off; inactive means mostly below about 6.7%
Mot1 SUMO dose: growth restoration of Mot1-301 yeast on galactose, dose response, SUMO pathway inhibitor project, whole organism, S. cerevisiae, ATP luminescence, cherry-picked samples. 2,300 tested, under 10 active. growth activity, percent, % at 42 µM. shares compounds with Mot1-301 SUMO. S. cerevisiae Mot1-301 galactose growth, 24 h; -100 = growth of slx-deleted rescue strain;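 active means Signal drops as the depositor expects, and the fitted half-maximal dose is no more than ten times the top valid tested dose; inconclusive means Poor fit, or a flat curve whose signal drops by 30% to 70%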;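 further: more negative values mean stronger growth rescue toward the control strain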
An asterisk follows results filed as active; u = inconclusive; x = no result given; + = active, no number. In the library only some 2.1% were active in any assay of this set; here they are far more common.

SMILES | HDAC3 inhib | Mot1-301 SUMO | IDE cell inh | IDE act | LANA-H2A inh | Mot1 SUMO dose
CCCc1cc(=O)[nH]c(SCC(=O)Nc2cc(S(=O)(=O)N3CCOCC3)ccc2N(CC)CC)n1 | 5.2 | -2.7 | 2.3 | 3.6 | -2.8 | x
CN(CCOc1ccc(Cl)cc1)C(=O)c1cccc(S(=O)(=O)N2CCN(c3ccc(F)cc3)CC2)c1 | x | x | x | 1.9 | x | x
O=C(N=c1ccn(-c2nc3ccccc3nc2NS(=O)(=O)c2ccccc2)cc1)c1ccccc1Cl | 3.3 | -17.3 | 5.1 | -5.3 | 3.2 | x
CCC1(CC)NC(=O)N(CC(=O)N2N=C(c3ccc(Cl)cc3)CC2c2ccco2)C1=O (stereo not given) | 3.2 | 580.8* | -3.1 | -3.3 | -1.1 | 0.5
Cc1ccc(-c2ccnc(=S)[nH]2)cc1 | 0.6 | 22.4 | 10.9 | -48.2 | 0.0 | x
CC(C)(C)C(=O)NC1(C(F)(F)F)NC(=O)N(c2ccccc2F)C1=O (stereo not given) | -0.1 | 482.9* | 0.5 | 0.5 | -6.6 | 0.5
O=C(NC1(C(F)(F)F)NC(=O)N(c2ccccc2F)C1=O)c1ccncc1 (stereo not given) | -0.5 | -2.7 | -1.6 | -5.5 | -1.2 | x
CN(C(=O)c1cccc(NC(=O)Cc2ccc(NC(=O)C3CCN(C(=O)C4CCC4)CC3)cc2)c1)C1CCCC1 | x | x | x | 5.8 | x | x
CC(=O)Nc1ccc(S(=O)(=O)N(C)CC(=O)OCC(=O)c2ccc3c(c2)NC(=O)CO3)cc1 | 3.9 | -4.8 | 3.2 | 3.5 | x | x
Oc1c(Cl)cc(Cl)cc1/C=N/c1nc(-c2ccc(Cl)cc2)cs1 | -6.6 | 719.2* | 3.8 | -0.5 | -0.8 | -0.6
O=C(N/N=C/C(Br)=C/c1ccccc1)c1cccnc1 | 11.8 | 500.5* | -1.4 | -1.9 | -6.4 | -1.6
CC1=Nc2ccc(C)cc2N(Cc2ccccc2)C(=O)C1 | 0.0 | 628.5* | 0.8 | -4.0 | 1.4 | 0.1
CC(NC(=O)c1cnc2n(c1=O)CCS2)c1ccccc1 (stereo not given) | 2.1 | 994.4* | -2.8 | -2.5 | -2.9 | 0.1
O=C(COC(=O)/C=C/c1ccco1)Nc1ncc(C(F)(F)F)cc1Cl | 2.1 | 588.4* | 0.5 | -5.3 | -4.3 | 0.3
CC(C)c1ccc(OC(=O)c2ccc3c(=O)n4c(nc3c2)CCC4)cc1 | -4.6 | 12.0 | 3.7 | -2.0 | -5.1 | x
NS(=O)(=O)c1ccc(N=C2C(=O)Nc3ccccc32)cc1 | 9.0 | 0.6 | 0.8 | 6.0 | -0.7 | x
Cc1nc(-c2ccc(Cl)cc2)sc1C1(C)CC(c2c(Cl)cccc2Cl)=NO1 (stereo not given) | -2.5 | 420.8* | -1.2 | 3.2 | -5.4 | 0.2
Cc1ccc(C)c(NC(=O)c2cc([N+](=O)[O-])cc([N+](=O)[O-])c2)c1 | 0.1 | -9.9 | -2.3 | 7.0 | -2.6 | x
O=S(=O)(NCc1ccco1)c1ccc2ccccc2c1 | -3.8 | 429.7* | -2.1 | 12.1 | -3.1 | -0.1
Cc1cccc(OCc2nnc(SCC(=O)N3c4ccccc4CC3C)n2C)c1C (stereo not given) | 4.2 | 399.8* | 0.5 | -2.4 | 1.0 | 0.2
S=C(Nc1ccccc1Cl)N1CCOCC1 | -3.4 | 651.3* | 0.2 | 1.6 | 2.7 | 1.3
CCC(=O)c1ccc(OCC(=O)OC(C)C(=O)NCc2ccc3c(c2)OCO3)cc1 (stereo not given) | -2.8 | -6.1 | 1.0 | 6.3 | -2.5 | x
CCOc1ccc(NS(=O)(=O)c2ccc3c(c2)N(C(C)=O)CCS3)cc1 | -2.5 | -8.6 | 3.6 | -4.1 | -5.5 | x
CCOc1cc(C(=O)Nc2ccc(S(=O)(=O)N3CCCCC3)cc2)ccc1OCC(=O)N1CCOCC1 | u | 7.2 | 6.2 | -7.0 | -1.3 | x
CCOC(=O)c1cc(C#N)c(Oc2ccccc2OC)nc1-c1ccccc1 | 16.2 | + | -1.1 | 5.0 | 2.3 | 0.4
SMILES | HDAC3 inhib | Mot1-301 SUMO | IDE cell inh | IDE act | LANA-H2A inh | Mot1 SUMO dose
CC1=C(C)CC2C(=O)N(Cc3ccccc3)C(=O)C2C1 (stereo not given) | -5.6 | 101.6 | -2.4 | 4.0 | 2.0 | x
C[C@@]12C(=O)Nc3cc(F)ccc3C(=O)N1[C@H]1c3ccccc3OC[C@@H]1[C@@H]2c1ccccc1 | -9.1 | + | 4.1 | 4.3 | 2.5 | 0.3
Cn1c(CN2CCOCC2)nnc1SCC(N)=O | 0.5 | 538.2* | 1.4 | 0.2 | 1.5 | 0.8
COc1ccc2c(c1)CC(C(=O)Nc1ccc(Cl)cc1)/C(=N/O)O2 (stereo not given) | -3.9 | -1.3 | x | 4.1 | -1.1 | x
COc1ccc(-n2nnnc2SCC#CCO)cc1 | -4.3 | 6.0 | 6.4 | 5.6 | -4.9 | x
Nc1nnc(CC(=O)N2CCCCC2)s1 | -4.7 | 396.4* | 2.2 | 3.9 | 0.7 | 0.3
COc1ccc(C(=O)Nn2c(SCC(=O)NCc3ccccc3)nc3ccccc3c2=O)cc1 | 1.9 | + | 3.6 | 4.4 | 3.9 | 0.0
Oc1ccccc1-c1cc(C(F)(F)C(F)F)[nH]n1 | 10.1 | 871.6* | 2.5 | -1.8 | -8.4 | 0.6
COc1cc(-c2nnc(SCC#CCO)o2)cc(OC)c1OC | 0.1 | 966.6* | 1.9 | 1.3 | -7.1 | 0.6
O=C1NC(=O)N(Cc2ccccc2)C1=O | -0.2 | + | 3.3 | 5.9 | -6.8 | 0.8
CCOc1ccccc1NC(=O)/C=C/c1ccc(S(=O)(=O)N2CCOCC2)cc1 | x | x | x | 0.8 | x | x
O=c1cc(CN2CCN(S(=O)(=O)c3cccc(Cl)c3)CC2)c2ccc(O)cc2o1 | 0.5 | -8.6 | 0.5 | 2.6 | -7.4 | x
COc1ccc(OC(=O)c2ccc(Cl)cc2)c(C(C)=O)c1 | 0.1 | 407.5* | 2.5 | 4.1 | 5.2 | 0.0
CC(=O)c1c(N2CCCC2)[nH]c(-c2ccccc2)nc1=S | -1.1 | 25.8 | 1.7 | -6.3 | 3.0 | x
CCCc1cc(C(=O)Nc2ccc(C(=O)c3ccc(C)cc3)cc2)n(C)n1 | -0.7 | 1.5 | 1.4 | -4.7 | -1.0 | x
FC(F)(F)c1nnc(-c2ccccc2)nc1Oc1ccc(Cl)cc1Cl | 1.0 | 738.6* | -2.6 | -0.4 | 3.9 | 0.0
COc1ccc(N2CC(C(=O)N3CCc4ccccc43)CC2=O)cc1 (stereo not given) | 0.3 | 449.9* | -1.7 | 6.0 | -6.1 | -0.1
O=C(COC(=O)c1ccc([N+](=O)[O-])s1)c1ccc[nH]1 | -1.2 | 516.2* | -1.9 | 8.1 | 0.4 | -2.9
CCOC(=O)c1c(/N=C/C2C(=O)CCCC2=O)sc2c1CCCC2 | -4.2 | 467.1* | 3.7 | x | 4.0 | -0.3
C/C(=N/NC(=O)c1ccc(-c2ccccc2)cc1)c1cccc(O)c1 | 2.9 | 34.9 | x | -0.4 | -2.8 | x
O=S(=O)(Cc1ccccc1)NCc1ccccn1 | -7.6 | 610.5* | 4.5 | 0.9 | 4.2 | 0.4

Screening results (PubChem)
